{"source": "PubChem BioAssay (NCATS)", "note": "Inconclusive results are not listed. Values without a mark were called inactive. Activity calls are given as the source filed them. The call rests on the fitted dose curve; in most records, active means well fitted inhibition curve with a large enough effect; inconclusive means small, poorly fitted or top-dose-only effect; inactive means flat fitted curve, though single readings scatter. Where a SMILES comes first, the peptide text is derived from it. [ ]: non-standard residue; d: D form. ξ: configuration not given here. ξLac(3-iPr) = CC(C)CC(O)C(=O)O; NMeV = CN[CH](C(=O)O)C(C)C; βAla = NCCC(=O)O", "data": [{"tested_on": "KB-3-1", "assay": "Cytotoxic Profiling of Annotated Libraries Using Quantitative High-Throughput Screening (AID 1296008); further: nearly all actives have a fitted effect of over 60% in size; further: potency means the concentration at half of the fitted maximal effect; on max response: on the % scale 0 is the no-effect control and ±100 the full control effect", "settings": "Five cell lines viability, CellTiter-Glo ATP luminescence, 48-72 h; max response: stronger effect = lower value", "procedure,_shortened": "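Cells exposed to compounds for 48 or 72 hr at 37 degrees Celsius. Viability read as ATP-coupled luminescence with CellTiter-Glo after 10 min at room temperature.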", "units": {"max response": "%"}, "values": [{"compound": "CC(=O)NCC(=O)N1C2CCC1c1cc(Nc3ncc(C(F)(F)F)c(NC4CCC4)n3)ccc12", "note": "(centres undefined)", "Potency": "1030 nM (active)"}, {"compound": "Cn1c(=O)cc(N2CCCC(N)C2)n(Cc2cc(F)ccc2C#N)c1=O", "note": "(centres undefined)", "max response": -0.0728}, {"compound": "NC(=O)[C@H](O[C@@H]1O[C@H](CO)[C@@H](O)[C@H](O)[C@H]1O)c1ccccc1", "outcome": "inactive"}, {"compound": "Nc1nccn2c(C3CCC(C(=O)O)CC3)nc(-c3cc4cccc(Cl)c4[nH]3)c12", "note": "(centres undefined)", "Potency": "1840 nM (active)"}, {"compound": "CNC(=O)c1cccc(-c2ccc3c(N4CCOC[C@@H]4C)nc(N4CCOC[C@@H]4C)nc3n2)c1", "Potency": "326 nM (active)"}, {"compound": "O=C(O)/C=C/c1ccc(O)c(O[C@@H]2O[C@H](CO)[C@@H](O)[C@H](O)[C@H]2O)c1", "outcome": "inactive"}, {"compound": "FC(F)(F)c1ccc(Nc2nc(-c3c(C(F)(F)F)nc4ccccn34)cs2)cc1", "Potency": "206 nM (active)"}, {"compound": "O=C(O)/C=C/c1ccc(-c2ccc(O)c(C34CC5CC(CC(C5)C3)C4)c2)cc1", "Potency": "2060 nM (active)"}, {"compound": "CO[C@@H](C)Cn1c(=O)n(C)c2cnc3ccc(-c4cncc(C(C)(C)O)c4)cc3c21", "Potency": "651 nM (active)"}, {"compound": "CCO[C@@H]1OC(=O)C[C@@H]1NC(=O)[C@@H]1CCCN1C(=O)[C@@H](NC(=O)c1ccc(N)c(Cl)c1)C(C)(C)C", "max response": 2.91}, {"compound": "CC(=O)C1=C(C)N(c2cccc(C(F)(F)F)c2)C(=O)N[C@H]1c1ccc(C#N)nc1", "max response": 1.77}, {"compound": "C=CC1C(OC2OC(CO)C(O)C(O)C2O)OC=C(C(=O)OC)C1CC1CC(=O)CC(CCc2ccc(O)cc2)O1", "note": "(centres undefined)", "max response": 0.837}, {"compound": "CC(C)C(CO)Nc1nc(Nc2ccc(C(=O)O)c(Cl)c2)c2ncn(C(C)C)c2n1", "note": "(centres undefined)", "max response": 1.82}, {"compound": "C#CC[C@H](c1nc2cc(Cl)ccc2c(=O)n1Nc1ccccc1)N(CCCN)C(=O)c1cccc(Cl)c1F", "Potency": "920 nM (active)"}, {"compound": "CN(C)c1nc(NC2CCC(NCCc3ccc(Br)cc3OC(F)(F)F)CC2)nc2ccccc12", "note": "(centres undefined)", "Potency": "4610 nM (active)"}, {"compound": "C/C=C/C=C/C=C/C(=O)OC1C=C(C=O)C(O)(C(=O)O)C2(C)CCCC(C)(C)C12", "note": "(centres undefined)", "max response": 7.06}, {"compound": "COc1cc(O)c2c(c1)C1=CC(O)C(O)CC1(C)OC2=O", "note": "(centres undefined)", "outcome": "inactive"}, {"compound": "CN(C)CCCCC(=O)Nc1ccc(NC(=S)NC(=O)c2ccc(C(C)(C)C)cc2)cc1", "Potency": "14600 nM (active)"}, {"compound": "CC1C(=O)CC2C3CCC(C(=O)O)C12CC3(C)CO", "note": "(centres undefined)", "max response": 0.285}, {"compound": "C[C@@H]1O[C@@H](O[C@H]2[C@H](O[C@H]3CC[C@@]4(C)C(CC[C@]5(C)C4CC=C4[C@@H]6CC(C)(C)CC[C@]6(C(=O)O[C@@H]6OC[C@H](O)[C@H](O)[C@H]6O[C@@H]6O[C@@H](C)[C@H](O[C@@H]7O[C@H](CO)[C@@H](O)[C@H](O)[C@H]7O)[C@H](O)[C@H]6O)[C@H](O)C[C@]45C)C3(C)C)O[C@H](CO)[C@@H](O[C@@H]3OC[C@@H](O)[C@H](O)[C@H]3O)[C@@H]2O)[C@H](O)[C@H](O)[C@H]1O", "note": "(some centres undefined)", "outcome": "inactive"}, {"compound": "CC(C)CC1OC(=O)C2CCCN2C(=O)CCNC(=O)C(Cc2ccccc2)NC(=O)C(C(C)C)N(C)C(=O)C(C(C)C)N(C)C1=O", "note": "(centres undefined) (cyclo([ξLac(3-iPr)][NMeV][NMeV]F[βAla]P); configuration not given here)", "max response": 3.73}, {"compound": "O=C(c1cc2c(cc1F)OC(c1ccc(F)cc1)(c1ccc(Cl)cc1Cl)O2)N1CCOCC1", "note": "(centres undefined)", "Potency": "13000 nM (active)"}, {"compound": "CC[C@@](C)(Nc1ccnc(-c2c[nH]c3ncccc23)n1)C(=O)NCC(F)(F)F", "outcome": "inactive"}, {"compound": "C[C@@H]1CN(Cc2ccccc2)C[C@H]1c1nc2c(cnn2C2CCOCC2)c(=O)[nH]1", "max response": 2.05}, {"compound": "Nc1nc2c(c(=O)[nH]1)C[C@@H](CCc1ccc(C(=O)N[C@@H](CCC(=O)O)C(=O)O)cc1)CN2", "Potency": "58 nM (active)"}, {"compound": "CC1=C(C(=O)O[C@@H]2O[C@H](COC3OCC(O)C(O)C3O)[C@@H](O)[C@H](O)[C@H]2O)C(C)(C)CCC1", "note": "(some centres undefined)", "max response": -5.04}, {"compound": "NC(=O)c1cccc2cn(-c3ccc(C4CCCNC4)cc3)nc12", "note": "(centres undefined)", "max response": -7.35}, {"compound": "C=C1C(=O)O[C@@H]2C/C(C)=C\\C(=O)/C=C(\\C)[C@@H](OC(=O)/C(C)=C\\C)[C@H](O)[C@@H]12", "Potency": "11400 nM (active)"}, {"compound": "Cc1c2cc(c(C(=O)O)c1C)OC1OC(C(O)C(O)C1O)C(O)C(O)C1OC(O2)C(O)C(O)C1O", "note": "(centres undefined)", "outcome": "inactive"}, {"compound": "CN1CCN(Cc2ccc(-c3cnc4[nH]cc(-c5ccc6[nH]ccc6c5)c4c3)cc2)CC1", "Potency": "9200 nM (active)"}, {"compound": "Cc1cc(Nc2cc(N3CCN(C)CC3)nc(/C=C/c3ccccc3)n2)n[nH]1", "Potency": "1160 nM (active)"}, {"compound": "CCOCCn1nc(CC)c2nc(N3CCC(C(=O)O)CC3)nc(Nc3cc(C)ccn3)c21", "max response": -10.2}, {"compound": "CC(Oc1cc(-n2cnc3ccc(CN4CCN(C)CC4)cc32)sc1C(N)=O)c1ccccc1C(F)(F)F", "note": "(centres undefined)", "Potency": "651 nM (active)"}, {"compound": "C[C@H]1C(=O)N2c3ccccc3[C@@]3(O)C[C@@H]4C(=O)N[C@](C)(c5nc6ccccc6c(=O)n54)N1[C@@H]23", "outcome": "inactive"}, {"compound": "CC1(O)CC(O)C2(O)C=COC(O[C@@H]3O[C@H](CO)[C@@H](O)[C@H](O)[C@H]3O)C12", "note": "(some centres undefined)", "max response": 0.806}, {"compound": "Cc1nc(Nc2n[nH]c3c2CN(C(=O)NC(CN(C)C)c2ccccc2)C3(C)C)c2sccc2n1", "note": "(centres undefined)", "Potency": "1840 nM (active)"}, {"compound": "CCN(CC)CCN(Cc1ccc(-c2ccc(C(F)(F)F)cc2)cc1)C(=O)Cn1c(SCc2ccc(F)cc2)nc(=O)c2c1CCC2", "Potency": "20600 nM (active)"}, {"compound": "C[C@H](NC(c1cccc(C[P+](=O)O)c1)[C@H](C)O)c1ccc(Cl)c(Cl)c1", "note": "(some centres undefined)", "outcome": "inactive"}, {"compound": "CC1(C)CC[C@]2(C(=O)O)CC[C@]3(C)C(=CCC4[C@@]5(C)CC[C@H](O[C@@H]6O[C@H](CO)[C@@H](O)[C@H](O)[C@H]6O[C@@H]6O[C@H](CO)[C@@H](O)[C@H](O)[C@H]6O)[C@@](C)(CO)C5CC[C@]43C)[C@@H]2C1", "note": "(some centres undefined)", "max response": 8.35}]}]}
